Rows were chosen to be rich in hits. Some 3.2% of all compounds tested hit in one or more screens of this group.
GDH-TPI counter: GDH-TPI coupling enzyme inhibitors, primary screen, artefact control for M. tuberculosis FBA inhibitor project, biochemical, absorbance, full deck. hit rate 1.2% among 360,000. GDH-TPI coupled enzyme counterscreen, NADH absorbance. inhibition, % at 4.8 µM; in the data active = inhibition above about 30%;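 also: 0% = DMSO wells and 100% = wells lacking the enzyme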
PrPC surface inh: inhibitors of human cell surface prion protein PrPC, primary screen, cell-based, TR-FRET; Major prion protein (Homo sapiens), P04156; TR-FRET read-out; inhibition, % at 13.8 µM; hit rate 0.43% among 370,000; AID 720596, 2013; in the data active = inhibition above about 24%; also: 0% = median of the test wells and 100% = reference compound wells
FBA Mtb inh: Mtb FBA enzyme inhibitors, primary screen, biochemical, fluorescence, strain H37Rv; Fructose-bisphosphate aldolase (Mycobacterium tuberculosis (strain ATCC 25618 / H37Rv)), …; purified M. tuberculosis FBA, fluorescence read-out; inhibition, % at 1 µM; hit rate 2.3% among 360,000; AID 588726, 2011; in the data active = inhibition above about 27%;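 also: 0% = vehicle and 100% = reference inhibitor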
TcdB inh: TcdB glycohydrolase inhibitors, primary screen, biochemical, single point, plate reader. Toxin B (Clostridioides difficile), P18177. TcdB glycohydrolase enzymatic assay. inhibition, % at 9.99 µM. hit rate 0.24% among 350,000. AID 652162, 2013; in the data active = inhibition above about 10%
Yp Topo-I inh: Yersinia pestis topoisomerase I inhibitors, primary screen, biochemical, cleavage product accumulation, plate reader, single point. activity, % at 10 µM. DNA topoisomerase I (Yersinia pestis CO92). hit rate 0.064% among 360,000. Y. pestis Topo-I cleavage product accumulation; in the data active = activity above about 50%, passing the limit was not always enough
PrPC TRFRET cf: confirmation of inhibitors of cell surface human prion protein, confirmation, cell-based, TR-FRET; shares compounds with PrPC surface inh; cell surface PrPC level; inhibition, % at 13.8 µM; hit rate 65% among 1,500; AID 743200, 2013; in the data active = inhibition above about 25%
LD9 tox: cytotoxicity in LD9 cells, cytotoxicity control for cell surface PrPc inhibitor project, cell-based, luminescence, high throughput; inhibition, % at 13.8 µM; AID 743201, 2013; shares compounds with PrPC surface inh; hit rate 29% among 1,500; luminescence viability; in the data active = inhibition above about 9.5%
Active calls of the source: *; . = not tested or not shown.

SMILES	GDH-TPI counter	PrPC surface inh	FBA Mtb inh	TcdB inh	Yp Topo-I inh	PrPC TRFRET cf	LD9 tox
O=C(C[C@@H]1CC[C@@H](NS(=O)(=O)c2ccc(F)cc2)[C@@H](CO)O1)N1CCC(Cc2ccccc2)CC1	.	.	.	-0.4	.	.	.
CCOc1ccc(Nc2nc(NCC3CCCO3)c3ccccc3n2)cc1 (configuration not stated)	-3.1	33.7*	-1.9	0.9	8.0	30.1*	32.3*
COc1ccc(-c2oc(=O)c3cc(OC)c(OC)cc3c2C#CC2(O)CCCCC2)cc1	5.7	-1.1	0.7	1.9	1.2	.	.
C=CCOC(=O)C1=C(C)NC(SCC(=O)N(CC)CC)=C(C#N)C1c1ccccc1 (configuration not stated)	13.6	28.9*	1.6	.	16.7	35.4*	8.4
C[C@@H]1CN([C@@H](C)CO)C(=O)Cc2cc(N(C)C)ccc2O[C@H]1CN(C)C(=O)Nc1cccc2ccccc12	.	.	.	-16.8	.	.	.
O=c1oc2ccccc2cc1-c1nc2c(s1)CCc1ccccc1-2	-0.4	-0.2	5.0	.	-2.8	.	.
CCN(CC)C(=O)c1c(-c2ccccc2)oc2ccc(OC)cc12	-4.4	-9.9	0.2	0.4	-4.0	.	.
NS(=O)(=O)c1ccc(CNC(=O)c2cc(-c3ccccc3)nc3ccccc23)cc1	15.2	-4.4	0.5	0.4	-7.4	.	.
CN1/C(=C\C(=O)COC(=O)CNC(=O)c2ccc3ccccc3c2)C(C)(C)c2ccccc21	9.5	5.5	5.4	-1.3	15.4	.	.
Cc1noc(C)c1S(=O)(=O)Nc1ccc2c(c1)C(=O)N([C@H](C)CO)C[C@H](C)[C@@H](CN(C)S(=O)(=O)c1c(C)noc1C)OCCCC[C@H](C)O2	.	.	.	-2.1	.	.	.
CO[C@@H]1CN(C)C(=O)c2cc(NS(=O)(=O)c3c(C)noc3C)ccc2OC[C@H](C)NC[C@@H]1C	.	.	.	0.6	.	.	.
C[C@@H]1CN([C@H](C)CO)C(=O)Cc2cc(NC(=O)Cn3cnnn3)ccc2O[C@H]1CN(C)S(=O)(=O)c1ccccc1	.	.	.	-0.8	.	.	.
C[C@H](CO)N1C[C@H](C)[C@H](CN(C)C(=O)Nc2ccc(F)cc2)Oc2ccc(NC(=O)Cc3ccccc3)cc2C1=O	.	.	.	-2.3	.	.	.
CNc1ncc(C(=O)c2ccc(Br)cc2)s1	17.6	26.2*	0.5	2.9	9.2	45.7*	-2.2
CCCCNC(=O)CNC(=O)c1nn(-c2ccc(OC)c(OC)c2)c(=O)c2ccccc12	0.9	-12.6	-2.3	0.8	-2.5	.	.
CCOc1cc(S(=O)(=O)n2c(C)nc3ccccc32)ccc1F	-4.3	59.1*	-1.6	.	-3.4	13.8	-4.5
O=C(COc1ccc2c(-c3ccccc3)cc(=O)oc2c1)NCC1CCC(C(=O)O)CC1 (configuration not stated)	18.6	-15.7	-1.4	1.4	-3.4	.	.
CC(C)(C)c1csc(NC(=O)c2ccc(Cl)s2)n1	5.9	40.3*	3.4	.	-5.7	44.9*	-8.9
CC1OC(CC(=O)O)CC2=C1C(=O)c1c(O)cccc1C2=O (configuration not stated)	12.1	71.1*	-1.7	0.0	-11.9	86.1*	97.9*
CC(=O)OC(C)(C)/C=C/C(=O)C(C)(O)C1[C@H](O)C[C@@]2(C)C3CC=C4C(CC[C@@H](O)C4(C)C)[C@]3(CO)C(=O)C[C@]12C (some centres not stated)	2.6	30.2*	4.0	-1.3	0.6	32.9*	2.7
COc1ccc2c3c([nH]c2c1)[C@H](CO)N(C(=O)C1CCCCC1)CC31CN(C(=O)NC(C)C)C1	.	.	.	0.5	.	.	.
Cc1ccc(C(=O)Nc2nc(C(C)(C)C)cs2)s1	8.7	43.0*	-2.5	.	-0.4	42.1*	-10.8
CC1CCN(c2ccc(C(=O)Nc3ccc4c(c3)OCO4)cc2[N+](=O)[O-])CC1	2.0	73.5*	-2.5	6.2	6.4	77.1*	4.2
C[C@H](CO)N1C[C@H](C)[C@H](CN(C)CC2CC2)Oc2ccc(NC(=O)CCCCCC(=O)Nc3ccccc3N)cc2C1=O	.	.	.	-0.3	.	.	.
COc1ccc(CC2NCC(O)C2OC(C)=O)cc1 (configuration not stated)	8.8	93.8*	1.8	0.5	-1.5	98.9*	51.3*
SMILES	GDH-TPI counter	PrPC surface inh	FBA Mtb inh	TcdB inh	Yp Topo-I inh	PrPC TRFRET cf	LD9 tox
CC1CCN(Cc2cc(=O)oc3cc4c(cc23)CCCC4)CC1	-3.1	9.7	4.7	0.9	-0.3	.	.
Cc1ccc(O)c(-c2cc(-c3ccccc3F)[nH]n2)c1	-11.9	8.4	0.4	.	-10.7	.	.
CCOC(=O)/C=C/S(=O)(=O)c1ccc(NC(C)=O)cc1	13.6	88.7*	-4.6	.	12.9	-9.5	98.1*
COc1ccc(-c2cc(C(=O)N3CCN(c4ccccc4O)CC3)c3ccccc3n2)cc1	6.7	1.6	8.0	-2.7	5.0	.	.
COc1cc(NC(=O)c2cccc3c(-c4cccnc4)coc23)cc(OC)c1OC	14.2	30.4*	2.5	0.1	-4.6	25.0*	42.6*
O=C(Sc1cccc2cccnc12)c1ccccc1Br	-0.8	30.3*	-3.4	-0.1	6.1	11.9	83.0*
Cc1cc(C(=O)CSc2nc3ccccc3[nH]2)c(C)n1CC1CCCO1 (configuration not stated)	4.9	44.2*	1.4	.	5.8	34.2*	37.7*
COc1ccc(OC)c(-c2csc(NC(=O)Cn3[nH]c(=O)c4ccccc4c3=O)n2)c1	3.8	26.8*	2.7	2.2	-5.5	25.4*	38.0*
Cc1ccccc1Cn1cc(NC(=O)c2cc(-c3ccco3)on2)cn1	19.5	29.6*	3.3	0.0	-8.6	15.8	5.1
CCOC(=O)C1CCCN(C(=O)c2cc3cc(Br)ccc3oc2=O)C1 (configuration not stated)	3.8	-3.0	-2.4	-0.1	-1.9	.	.
O=S(=O)(NC1c2cccc3cccc(c23)C1N1CCN(CCO)CC1)c1ccccc1 (configuration not stated)	11.6	33.8*	0.9	.	0.7	16.0	3.7
CO[C@H]1O[C@H](CO)[C@@H](OC(=O)c2ccc(Br)cc2)[C@H](OC(=O)c2cc3ccccc3[nH]2)[C@H]1OC(=O)c1cc2ccccc2[nH]1	.	.	.	0.4	.	.	.
COc1cc(NC(=O)C2CCN(S(=O)(=O)c3ccc(Cl)cc3)CC2)ccc1-n1cnnn1	7.8	27.1*	1.0	.	-4.3	20.8	14.7*
CO[C@@H]1CN(C)C(=O)c2cc(NC(C)=O)ccc2OC[C@H](C)N(C(=O)C2CC2)C[C@H]1C	.	.	.	1.3	.	.	.
Cn1nnnc1SCc1nc2scc(-c3ccc(Cl)cc3)c2c(=O)[nH]1	1.3	31.8*	-1.8	1.2	-6.3	26.1*	5.8
CC[C@@H]1CCC[C@@H](O)[C@@H](C)C(=O)O[C@H](C)[C@@H](C)C/C=C(C)/C(OC)=C\C(=O)N(C)C([C@@H](C)CC)C(=O)N(C)[C@@H](C(C)C)C(=O)N(C)[C@@H](COC)C(=O)N2CCC[C@H]2C(=O)N(C)[C@@H](C(C)C)C(=O)N2CCC[C@H]2C(=O)O1 (some centres not stated)	.	41.4*	3.2	3.9	.	51.1*	15.7*
OCCNc1ncnc2c1sc1nc(N3CCOCC3)c3c(c12)CCC3	20.7	3.4	9.8	0.6	-7.6	.	.

Compound activity (PubChem)
